GASC-1 inh – inhibitors of human GASC-1 (JMJD2C) demethylase; Q9H3R0; GST-JMJD2C(1-420) H3K9me3 demethylation, DELFIA europium; inhibition, % at 2.35 µM; actives 0.069% (n = 330,000); AID 2099;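 active = more than half of a compound's replicate wells show inhibition beyond 50%, single wells judged on their own value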;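 note: signal counts dimethyl H3K9 product captured on neutravidin plate; 0% = median of DMSO wells and 100% = 0.3 times that DMSO median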
Target sequence (Q9H3R0 1-420 limits assumed): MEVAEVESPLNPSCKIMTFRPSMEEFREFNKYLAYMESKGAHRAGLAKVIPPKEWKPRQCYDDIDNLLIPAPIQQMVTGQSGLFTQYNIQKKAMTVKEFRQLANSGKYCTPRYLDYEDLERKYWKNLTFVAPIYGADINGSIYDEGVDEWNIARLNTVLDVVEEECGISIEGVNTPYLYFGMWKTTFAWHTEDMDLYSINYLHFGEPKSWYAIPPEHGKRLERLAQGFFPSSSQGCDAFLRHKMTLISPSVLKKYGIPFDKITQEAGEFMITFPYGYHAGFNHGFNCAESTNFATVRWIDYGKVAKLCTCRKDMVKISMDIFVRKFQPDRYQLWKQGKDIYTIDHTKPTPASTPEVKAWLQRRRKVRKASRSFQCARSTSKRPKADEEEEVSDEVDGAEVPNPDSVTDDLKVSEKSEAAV
PvdQ inh – blocks Pseudomonas aeruginosa PvdQ acylase activity; purified PvdQ acylase, fluorescence plate reader; inhibition, % at 10 µM; AID 488965; actives 0.063% (n = 340,000); in the data active = inhibition above about 30%, passing the limit was not always enough;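 note: 0% = vehicle neutral wells and 100% = reference inhibitor wells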
pCIP destab – compounds decreasing mouse p/CIP protein stability; actives 0.01% (n = 290,000); F442A p/CIP-EGFP cells, EGFP fluorescence, 16 h; AID 1984; Q05BA5; decrease of EGFP signal, % at 10 µM;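 active = EGFP signal decrease of at least 30% at 10 µM or well 3 SD below plate mean, unless failing retest; inactive = the rest, including hits failing retest or dose response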
PHOSPHO1 block – PHOSPHO1 (human) inhibition | Q8TCT1 | actives 1.1% (n = 290,000) | AID 1565 | inhibition, % at 13.3 µM | recombinant PHOSPHO1, absorbance phosphatase assay; in the data active = inhibition above about 60%
Mot1-301 SUMO – inhibitors of SUMOylation pathway: yeast Mot1-301 growth rescue; growth rescue, % at 18.8 µM; S. cerevisiae Mot1-301 growth rescue, ATP luminescence, 38.5C; percent above DMSO median, 100 means doubled; actives 1% (n = 320,000);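 active = every valid replicate shows activation above 250% relative to neutral control wells; inactive = the rest, any valid replicate at or below 250%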;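 note: OY570 slx delta 5 strain wells were the positive control but not used for scaling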
HDAC3 inhib – human HDAC3 inhibition. AID 2718. inhibition, % at 8.3 µM. recombinant HDAC3, fluorogenic peptide/trypsin coupled, fluorescence. actives 0.15% (n = 320,000). O15379; in the data active = inhibition above about 26%, passing the limit was not always enough
The depositor's hits bear a star. In the library only some 2.2% were active in any assay of this set; here they are far more common.

For O=C(O)c1cccnc1SCC(=O)N1CCCc2ccccc21 the results were GASC-1 inh 3, PvdQ inh -9, pCIP destab -5, PHOSPHO1 block 12, Mot1-301 SUMO 3 and HDAC3 inhib 1.
Cc1cc(C(=O)CSc2nc3ccccc3c(=O)n2C)c(C)n1Cc1ccc2c(c1)OCO2 was read as GASC-1 inh 5, PvdQ inh 4, pCIP destab 4, PHOSPHO1 block 20, Mot1-301 SUMO -15 and HDAC3 inhib 1.
Cc1cccc(NS(=O)(=O)c2cccc3nsnc23)c1 was read as GASC-1 inh 56*, PvdQ inh -5, pCIP destab -9, PHOSPHO1 block 29, Mot1-301 SUMO -16 and HDAC3 inhib 13.
`NS(=O)(=O)c1ccc(CCNC(=O)C(=O)C2C(=O)Nc3ccccc32)cc1` (centres undefined) gave GASC-1 inh -7, PvdQ inh -8, pCIP destab -5, PHOSPHO1 block 2, Mot1-301 SUMO 60 and HDAC3 inhib 4.
Screening CCOc1ccccc1N(C)C(=O)c1ccc2c(=O)n3c(nc2c1)CCCCC3 returned GASC-1 inh 14, PvdQ inh 1, pCIP destab -8, PHOSPHO1 block 58, Mot1-301 SUMO -9 and HDAC3 inhib -3.
CCC(=O)N1CCc2cc(Br)cc(S(=O)(=O)CC(=O)OC)c21 was read as GASC-1 inh 99*, PvdQ inh -11, pCIP destab -19, PHOSPHO1 block -4, Mot1-301 SUMO 11 and HDAC3 inhib 6.
For CCOc1ccccc1NC(=O)c1cccc(NC(=O)C(C)C)c1 the results were GASC-1 inh -5, PvdQ inh 8, pCIP destab 3, PHOSPHO1 block 61*, Mot1-301 SUMO 4 and HDAC3 inhib -3.
COc1ccc2[nH]c3c(=O)n(CCCCC(=O)NCCN4CCCC4)c(=S)[nH]c3c2c1 was read as GASC-1 inh 23, PvdQ inh -2, pCIP destab -14, PHOSPHO1 block 102*, Mot1-301 SUMO 15 and HDAC3 inhib 30*.
S=C(N/N=C/c1ccc(Cl)cc1)N1CCOCC1 was read as GASC-1 inh -1, PvdQ inh -2, pCIP destab 6, PHOSPHO1 block -5, Mot1-301 SUMO 15 and HDAC3 inhib -9.
Screening Cc1ccc(C(C[N+](=O)[O-])n2nc(C)cc2C)cc1 (centres undefined) returned GASC-1 inh 4, PvdQ inh -18, pCIP destab 2, PHOSPHO1 block 6, Mot1-301 SUMO 624* and HDAC3 inhib 5.
For CCONc1ncnc2nonc12 the results were GASC-1 inh -1, PvdQ inh 10, pCIP destab 2, PHOSPHO1 block 22, Mot1-301 SUMO -4 and HDAC3 inhib 9.
O=C(Oc1ccc(N(Cc2cccs2)C2=NS(=O)(=O)c3ccccc32)cc1)c1ccccc1Cl was read as GASC-1 inh -17, PvdQ inh -15, pCIP destab -7, PHOSPHO1 block -3, Mot1-301 SUMO 155 and HDAC3 inhib -8.
For O=C(CSc1nccn1-c1ccc(F)cc1)NCc1ccc2c(c1)OCO2 the results were GASC-1 inh 2, PvdQ inh 5, pCIP destab -2, PHOSPHO1 block 65*, Mot1-301 SUMO 20 and HDAC3 inhib 3.
CCS(=O)(=O)N1CCN(CC2CC3C=CC2C3)CC1 (centres undefined) was read as GASC-1 inh -2, PvdQ inh 1, pCIP destab 6, PHOSPHO1 block 21, Mot1-301 SUMO 349* and HDAC3 inhib 5.
Screening O=C1CN(C(=O)c2c(F)cccc2F)C(c2ccc(F)cc2)c2cc(Br)ccc2N1 (centres undefined) returned GASC-1 inh 9, PvdQ inh -10, pCIP destab -11, Mot1-301 SUMO -8 and HDAC3 inhib 1.
O=C(COC(=O)CC1CC2CCC1C2)NCc1ccccc1 (centres undefined) was read as GASC-1 inh -3, PvdQ inh -18, Mot1-301 SUMO -4 and HDAC3 inhib -4.
COc1ccc2c(c1[N+](=O)[O-])CCC/C2=N/OC(=O)c1cccc2ccccc12 was read as GASC-1 inh -18, PvdQ inh -3, pCIP destab -8, PHOSPHO1 block 78*, Mot1-301 SUMO 1 and HDAC3 inhib -4.
Screening Cc1cc(F)ccc1S(=O)(=O)N1CCCOC1CNC(=O)C(=O)NCCCN1CCOCC1 (centres undefined) returned GASC-1 inh -3, PvdQ inh -19, pCIP destab -8, PHOSPHO1 block 37, Mot1-301 SUMO -11 and HDAC3 inhib -10.
`CC(C)Oc1cccc(C(=O)C2CCCN(Cc3cnc(N4CCCC4)s3)C2)c1` (centres undefined) gave GASC-1 inh 12, PvdQ inh -4, pCIP destab -9, PHOSPHO1 block 37, Mot1-301 SUMO -4 and HDAC3 inhib -2.
`CCNC(=O)c1ccc2c(c1)S(=O)(=O)c1ccccc1C2=O` gave GASC-1 inh 51*, PvdQ inh -9, pCIP destab 3, PHOSPHO1 block 39, Mot1-301 SUMO 345 and HDAC3 inhib -4.
For CCOC(=O)C1=C(C)OC(N)=C(C#N)C1c1ccc(C)s1 (centres undefined) the results were GASC-1 inh 3, PvdQ inh -5, pCIP destab 9, PHOSPHO1 block -10, Mot1-301 SUMO 515* and HDAC3 inhib -1.
For O=C(NCc1ccccc1)NC(O)C(Cl)(Cl)Cl (centres undefined) the results were GASC-1 inh -8, PvdQ inh -7, pCIP destab -6, PHOSPHO1 block 52, Mot1-301 SUMO -12 and HDAC3 inhib -2.
For Cc1ccc(-c2nc3s/c(=C\c4ccco4)c(=O)n3n2)cc1 the results were GASC-1 inh 2, PvdQ inh -11, pCIP destab 4, PHOSPHO1 block 95*, Mot1-301 SUMO 6 and HDAC3 inhib -1.
`C/C(N)=C(/C#N)C(=O)CSc1nnc(Nc2c(C)cccc2C)s1` gave GASC-1 inh -1, PvdQ inh -5, pCIP destab 4, PHOSPHO1 block 67*, Mot1-301 SUMO 337* and HDAC3 inhib 1.
`CC(C)Cn1c(-c2ccc(Cl)cc2)cnc1SCC(=O)N1CCOCC1` gave PvdQ inh 4, pCIP destab 2, PHOSPHO1 block -53, Mot1-301 SUMO 306* and HDAC3 inhib inconclusive.
Screening CCCS(=O)(=O)N1CCN(CC2CC3C=CC2C3)CC1 (centres undefined) returned PvdQ inh -6, pCIP destab -12, PHOSPHO1 block -4, Mot1-301 SUMO -1 and HDAC3 inhib 6.
Screening C=CCn1c(C)cc(C(=O)COC(=O)c2ccc(N)c([N+](=O)[O-])c2)c1C returned GASC-1 inh 1, PvdQ inh -15, pCIP destab 2, PHOSPHO1 block 2, Mot1-301 SUMO 771* and HDAC3 inhib 3.

Screening results as filed in PubChem.
